This is an account of results in article PMC7862700, “An all-to-all approach to the identification of sequence-specific readers for epigenetic DNA modifications on cytosine”.

What all share (assay): DAPPL (digital affinity profiling via proximity ligation, sequencing); 10 mM Tris-HCl pH 7.5, 50 mM NaCl, 1 mM DTT, 4% glycerol, room temperature, 30 min; GST-TFs on glutathione beads, 16-mer random dsDNA library, 0.1% formaldehyde crosslink after washing; high values mean tight binding
What all share (settings): protein: recombinant; tags: N-terminal GST; dsDNA, one strand shown

One test has as its target T1, ELK1 (Homo sapiens, UniProt P19419 1-428).
T1 sequence: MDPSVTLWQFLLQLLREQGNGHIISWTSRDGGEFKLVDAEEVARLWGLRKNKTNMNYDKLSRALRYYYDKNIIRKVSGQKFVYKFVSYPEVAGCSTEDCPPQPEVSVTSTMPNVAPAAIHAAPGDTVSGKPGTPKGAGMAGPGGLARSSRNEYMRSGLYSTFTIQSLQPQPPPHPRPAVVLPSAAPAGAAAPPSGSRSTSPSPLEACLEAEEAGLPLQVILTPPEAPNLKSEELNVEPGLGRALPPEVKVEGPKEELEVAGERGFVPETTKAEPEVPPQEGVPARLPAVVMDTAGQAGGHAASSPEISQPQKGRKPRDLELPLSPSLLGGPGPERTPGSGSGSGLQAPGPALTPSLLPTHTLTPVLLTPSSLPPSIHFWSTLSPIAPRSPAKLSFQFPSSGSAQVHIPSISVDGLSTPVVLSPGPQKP
The gist of the method:
(§1)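 A tag-only sample was pooled with DNA-barcoded human transcription factors that had been expressed in yeast as GST fusions and captured on glutathione beads. The pools were incubated for 30 min at room temperature with 200 nmole of a random double-stranded 16-mer DNA library in Tris/NaCl/DTT/glycerol buffer, then washed, crosslinked with 0.1% formaldehyde, proximity-ligated (BsaI/T4 ligase, 1 h, 37 °C), PCR-amplified and sequenced on an Illumina NextSeq500. Binding signal is each hexamer's read frequency for a factor divided by its frequency for the tag-only sample.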

The next test deals with T2, GABPA (Homo sapiens, UniProt Q06546 1-454).
T2 sequence: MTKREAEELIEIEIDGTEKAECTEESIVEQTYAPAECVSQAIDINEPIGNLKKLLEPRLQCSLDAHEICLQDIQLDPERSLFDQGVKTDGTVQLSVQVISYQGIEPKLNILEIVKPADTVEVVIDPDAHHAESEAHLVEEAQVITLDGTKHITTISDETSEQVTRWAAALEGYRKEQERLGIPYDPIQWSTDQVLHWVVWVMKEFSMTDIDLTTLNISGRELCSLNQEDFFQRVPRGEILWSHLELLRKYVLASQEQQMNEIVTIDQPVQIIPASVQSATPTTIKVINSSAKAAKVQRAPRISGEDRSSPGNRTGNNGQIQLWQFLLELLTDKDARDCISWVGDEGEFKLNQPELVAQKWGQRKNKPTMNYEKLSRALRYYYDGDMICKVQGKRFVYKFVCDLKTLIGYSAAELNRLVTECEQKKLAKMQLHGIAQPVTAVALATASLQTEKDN
The procedure, abridged: as §1

The next test concerns the target T3, ERG (Homo sapiens, UniProt P11308 1-479).
T3 sequence: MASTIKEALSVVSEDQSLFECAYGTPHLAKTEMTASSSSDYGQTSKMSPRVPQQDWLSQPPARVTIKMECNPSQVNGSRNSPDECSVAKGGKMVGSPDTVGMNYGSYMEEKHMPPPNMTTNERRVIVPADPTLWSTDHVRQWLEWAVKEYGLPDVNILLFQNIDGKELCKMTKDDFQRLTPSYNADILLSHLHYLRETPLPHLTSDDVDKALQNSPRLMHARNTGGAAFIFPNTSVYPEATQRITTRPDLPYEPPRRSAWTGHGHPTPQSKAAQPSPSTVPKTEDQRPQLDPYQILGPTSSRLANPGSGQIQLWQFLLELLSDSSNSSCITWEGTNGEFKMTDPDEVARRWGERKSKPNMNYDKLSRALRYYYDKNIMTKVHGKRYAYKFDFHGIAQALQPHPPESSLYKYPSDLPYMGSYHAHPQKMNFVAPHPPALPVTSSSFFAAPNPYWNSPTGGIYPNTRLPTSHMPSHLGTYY
The procedure, abridged: as §1

The next test concerns the target ELF1 (Homo sapiens, UniProt P32519 1-619). The procedure, abridged: as §1
The next test deals with T4, ELK3 (Homo sapiens, UniProt P41970 1-407).
T4 sequence: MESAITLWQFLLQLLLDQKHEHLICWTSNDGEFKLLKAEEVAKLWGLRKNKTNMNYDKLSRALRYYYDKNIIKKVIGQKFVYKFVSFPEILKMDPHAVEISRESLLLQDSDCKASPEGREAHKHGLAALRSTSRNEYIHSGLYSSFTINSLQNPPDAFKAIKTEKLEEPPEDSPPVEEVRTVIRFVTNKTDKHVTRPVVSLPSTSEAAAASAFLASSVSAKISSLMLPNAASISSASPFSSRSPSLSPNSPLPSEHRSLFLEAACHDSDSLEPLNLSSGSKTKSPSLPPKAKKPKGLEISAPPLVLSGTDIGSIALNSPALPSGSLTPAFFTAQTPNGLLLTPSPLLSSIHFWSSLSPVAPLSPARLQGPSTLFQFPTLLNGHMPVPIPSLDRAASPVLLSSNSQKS
The gist of the method:
as §1

In another test the target is T5, SPIC (Homo sapiens, UniProt Q8N5J4 1-248).
T5 sequence: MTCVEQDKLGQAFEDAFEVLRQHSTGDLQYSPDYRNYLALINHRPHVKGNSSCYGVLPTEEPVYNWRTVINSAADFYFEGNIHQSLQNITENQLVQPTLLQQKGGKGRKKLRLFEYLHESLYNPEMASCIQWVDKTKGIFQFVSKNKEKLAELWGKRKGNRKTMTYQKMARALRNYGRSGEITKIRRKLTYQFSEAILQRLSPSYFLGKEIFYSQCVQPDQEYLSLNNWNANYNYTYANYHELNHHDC
The gist of the method: as §1

In a further test the target is ELF4 (Homo sapiens, UniProt Q99607 1-663). The gist of the method:
as §1

The next test concerns the target T6, ELF3 (Homo sapiens, UniProt P78545 1-371).
T6 sequence: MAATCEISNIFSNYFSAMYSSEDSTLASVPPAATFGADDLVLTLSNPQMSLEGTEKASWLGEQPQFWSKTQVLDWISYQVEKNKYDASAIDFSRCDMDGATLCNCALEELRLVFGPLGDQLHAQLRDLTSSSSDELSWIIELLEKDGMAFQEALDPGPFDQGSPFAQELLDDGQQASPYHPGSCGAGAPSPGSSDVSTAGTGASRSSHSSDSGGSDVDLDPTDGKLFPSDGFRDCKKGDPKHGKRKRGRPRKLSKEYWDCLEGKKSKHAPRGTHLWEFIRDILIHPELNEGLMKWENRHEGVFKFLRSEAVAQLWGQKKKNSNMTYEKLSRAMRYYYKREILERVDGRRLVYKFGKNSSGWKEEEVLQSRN
The gist of the method: as §1

The target in the next test is T7, ERF (Homo sapiens, UniProt P50548 1-548).
T7 sequence: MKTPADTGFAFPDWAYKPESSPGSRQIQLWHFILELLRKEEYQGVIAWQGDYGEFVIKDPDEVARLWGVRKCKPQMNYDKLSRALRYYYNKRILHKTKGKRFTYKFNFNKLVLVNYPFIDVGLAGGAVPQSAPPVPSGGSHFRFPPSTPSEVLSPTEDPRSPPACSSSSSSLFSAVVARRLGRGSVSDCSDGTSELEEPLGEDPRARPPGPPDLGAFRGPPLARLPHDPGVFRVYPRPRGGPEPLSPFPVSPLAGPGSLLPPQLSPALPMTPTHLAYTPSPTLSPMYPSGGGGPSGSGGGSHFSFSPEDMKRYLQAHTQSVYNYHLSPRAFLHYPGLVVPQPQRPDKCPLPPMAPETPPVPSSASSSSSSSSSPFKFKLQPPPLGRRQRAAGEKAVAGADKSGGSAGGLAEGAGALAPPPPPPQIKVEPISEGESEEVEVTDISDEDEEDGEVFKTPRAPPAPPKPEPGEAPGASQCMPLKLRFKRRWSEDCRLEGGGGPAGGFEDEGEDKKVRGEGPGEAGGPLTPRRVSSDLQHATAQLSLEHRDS
The gist of the method: as §1

For the next test, the target named is T8, ETV3L (Homo sapiens, UniProt Q6ZN32 1-361).
T8 sequence: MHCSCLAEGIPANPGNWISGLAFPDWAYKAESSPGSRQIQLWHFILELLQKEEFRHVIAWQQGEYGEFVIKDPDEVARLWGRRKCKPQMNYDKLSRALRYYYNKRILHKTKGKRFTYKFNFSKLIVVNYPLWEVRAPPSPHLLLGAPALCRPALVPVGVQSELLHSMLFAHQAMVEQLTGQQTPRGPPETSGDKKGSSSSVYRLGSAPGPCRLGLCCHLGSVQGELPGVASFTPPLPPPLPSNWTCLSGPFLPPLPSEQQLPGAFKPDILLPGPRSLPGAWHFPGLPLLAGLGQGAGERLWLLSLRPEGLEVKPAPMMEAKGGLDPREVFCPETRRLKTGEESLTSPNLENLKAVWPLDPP
The procedure, abridged: as §1

The target of the next test is T9, ETS2 (Homo sapiens, UniProt P15036 1-469).
T9 sequence: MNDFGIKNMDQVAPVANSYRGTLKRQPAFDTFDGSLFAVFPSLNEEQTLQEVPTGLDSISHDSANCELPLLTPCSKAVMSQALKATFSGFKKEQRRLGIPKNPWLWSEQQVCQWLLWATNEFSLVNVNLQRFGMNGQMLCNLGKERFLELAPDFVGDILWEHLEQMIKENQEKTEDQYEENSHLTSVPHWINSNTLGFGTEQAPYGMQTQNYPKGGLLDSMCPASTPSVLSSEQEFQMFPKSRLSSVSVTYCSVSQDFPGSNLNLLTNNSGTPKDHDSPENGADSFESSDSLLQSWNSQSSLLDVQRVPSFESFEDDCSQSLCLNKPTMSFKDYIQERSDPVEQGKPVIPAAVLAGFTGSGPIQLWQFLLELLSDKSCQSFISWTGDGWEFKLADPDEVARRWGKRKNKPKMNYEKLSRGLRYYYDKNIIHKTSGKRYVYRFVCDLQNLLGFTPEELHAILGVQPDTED
The procedure, abridged: as §1

Another test concerns the target T10, SPDEF (Homo sapiens, UniProt O95238 1-335).
T10 sequence: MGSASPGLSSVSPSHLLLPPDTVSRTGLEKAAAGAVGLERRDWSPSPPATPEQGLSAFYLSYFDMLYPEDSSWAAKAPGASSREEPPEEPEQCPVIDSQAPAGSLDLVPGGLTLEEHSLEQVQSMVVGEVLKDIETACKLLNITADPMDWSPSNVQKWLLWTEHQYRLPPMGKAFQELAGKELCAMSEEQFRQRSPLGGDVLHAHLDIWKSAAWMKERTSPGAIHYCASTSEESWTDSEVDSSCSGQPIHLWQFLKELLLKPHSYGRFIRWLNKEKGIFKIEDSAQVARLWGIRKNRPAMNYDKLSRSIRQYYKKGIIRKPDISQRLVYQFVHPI
The procedure, abridged: as §1

Another test addresses T11, ETV7 (Homo sapiens, UniProt Q9Y603 1-341).
T11 sequence: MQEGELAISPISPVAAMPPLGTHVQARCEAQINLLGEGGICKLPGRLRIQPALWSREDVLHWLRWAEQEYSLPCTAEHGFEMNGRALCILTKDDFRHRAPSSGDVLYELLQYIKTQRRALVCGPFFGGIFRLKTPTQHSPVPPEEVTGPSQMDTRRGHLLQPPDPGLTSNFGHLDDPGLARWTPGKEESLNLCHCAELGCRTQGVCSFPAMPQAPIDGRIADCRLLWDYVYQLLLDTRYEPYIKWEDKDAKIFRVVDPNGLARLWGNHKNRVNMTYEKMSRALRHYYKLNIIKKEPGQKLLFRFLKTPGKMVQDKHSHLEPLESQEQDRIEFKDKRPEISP
The procedure, abridged: as §1

The target in another test is T12, ETV3 (Homo sapiens, UniProt P41162-2 1-143).
T12 sequence: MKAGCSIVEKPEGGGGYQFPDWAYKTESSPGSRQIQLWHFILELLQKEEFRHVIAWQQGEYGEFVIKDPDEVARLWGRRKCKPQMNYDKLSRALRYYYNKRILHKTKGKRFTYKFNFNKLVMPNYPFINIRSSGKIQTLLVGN
The procedure, abridged:
as §1

The target of the next test is ETV6 (Homo sapiens, UniProt P41212 1-452). The gist of the method: as §1
ETV6, sequence (P41212 whole entry): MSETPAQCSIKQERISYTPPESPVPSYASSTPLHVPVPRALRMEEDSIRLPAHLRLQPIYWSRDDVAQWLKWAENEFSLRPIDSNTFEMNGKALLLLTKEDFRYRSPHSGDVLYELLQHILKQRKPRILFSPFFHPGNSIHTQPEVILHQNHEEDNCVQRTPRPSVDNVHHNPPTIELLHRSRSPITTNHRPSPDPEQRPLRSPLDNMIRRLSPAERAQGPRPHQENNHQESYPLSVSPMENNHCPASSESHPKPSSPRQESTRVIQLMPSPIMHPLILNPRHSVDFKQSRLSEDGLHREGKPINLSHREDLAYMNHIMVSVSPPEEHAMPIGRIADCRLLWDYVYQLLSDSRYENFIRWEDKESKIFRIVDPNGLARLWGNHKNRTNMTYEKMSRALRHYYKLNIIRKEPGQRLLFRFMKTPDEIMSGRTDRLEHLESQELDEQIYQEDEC

ELF4, sequence (Q99607 whole entry): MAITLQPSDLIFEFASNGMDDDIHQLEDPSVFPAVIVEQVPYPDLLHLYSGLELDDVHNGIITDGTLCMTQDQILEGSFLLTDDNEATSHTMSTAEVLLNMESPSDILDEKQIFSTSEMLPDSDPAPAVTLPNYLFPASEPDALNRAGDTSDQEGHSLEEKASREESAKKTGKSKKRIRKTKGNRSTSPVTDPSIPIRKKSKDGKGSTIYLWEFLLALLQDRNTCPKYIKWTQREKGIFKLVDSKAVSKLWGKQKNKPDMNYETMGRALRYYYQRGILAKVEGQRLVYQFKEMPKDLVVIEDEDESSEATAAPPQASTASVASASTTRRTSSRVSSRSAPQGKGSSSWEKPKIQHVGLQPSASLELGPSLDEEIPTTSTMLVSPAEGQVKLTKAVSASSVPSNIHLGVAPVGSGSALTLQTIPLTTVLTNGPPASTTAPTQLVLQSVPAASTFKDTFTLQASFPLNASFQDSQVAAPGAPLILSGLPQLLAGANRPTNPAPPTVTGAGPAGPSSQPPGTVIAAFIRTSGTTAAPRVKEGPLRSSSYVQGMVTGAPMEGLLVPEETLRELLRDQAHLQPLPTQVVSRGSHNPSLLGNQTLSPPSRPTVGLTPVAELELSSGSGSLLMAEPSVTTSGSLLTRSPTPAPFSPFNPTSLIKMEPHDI
ELF1, sequence (P32519 whole entry): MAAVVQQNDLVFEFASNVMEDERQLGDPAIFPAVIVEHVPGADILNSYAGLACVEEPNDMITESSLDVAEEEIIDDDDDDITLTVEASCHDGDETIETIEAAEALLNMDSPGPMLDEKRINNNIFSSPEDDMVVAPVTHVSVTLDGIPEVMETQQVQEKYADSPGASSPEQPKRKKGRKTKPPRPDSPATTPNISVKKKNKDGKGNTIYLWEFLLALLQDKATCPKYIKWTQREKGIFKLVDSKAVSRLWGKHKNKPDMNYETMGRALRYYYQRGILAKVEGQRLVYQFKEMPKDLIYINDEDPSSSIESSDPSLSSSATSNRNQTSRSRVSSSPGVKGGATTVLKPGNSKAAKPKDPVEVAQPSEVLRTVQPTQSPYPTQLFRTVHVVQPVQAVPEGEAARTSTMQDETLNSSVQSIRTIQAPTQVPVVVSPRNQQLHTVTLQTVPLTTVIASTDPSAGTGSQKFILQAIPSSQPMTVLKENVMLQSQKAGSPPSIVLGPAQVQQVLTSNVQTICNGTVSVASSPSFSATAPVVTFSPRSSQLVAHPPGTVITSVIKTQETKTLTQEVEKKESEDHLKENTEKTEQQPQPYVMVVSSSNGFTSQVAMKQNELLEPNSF

For CTAGAA, the binding signal is 1 fold enrichment (6-mer frequency, TF over GST control) with ELK1; 1.05 fold enrichment (6-mer frequency, TF over GST control) in the test with GABPA; 1.05 fold enrichment (6-mer frequency, TF over GST control) in the test with ERG; 1.04 fold enrichment (6-mer frequency, TF over GST control) in the test with ELF1; 1.09 fold enrichment (6-mer frequency, TF over GST control) with ELK3; 1.03 fold enrichment (6-mer frequency, TF over GST control) with SPIC. Moreover, the binding signal is 1.05 fold enrichment (6-mer frequency, TF over GST control) with ELF4; 1.03 fold enrichment (6-mer frequency, TF over GST control) with ELF3; 1.28 fold enrichment (6-mer frequency, TF over GST control) with ERF; 1.03 fold enrichment (6-mer frequency, TF over GST control) with ETV3L; 1.02 fold enrichment (6-mer frequency, TF over GST control) in the test with ETS2; 1.01 fold enrichment (6-mer frequency, TF over GST control) with SPDEF. For the same sequence, the binding signal with ETV7 is 1.02 fold enrichment (6-mer frequency, TF over GST control); with ETV3, 1.01 fold enrichment (6-mer frequency, TF over GST control); with ETV6 it was 1.04 fold enrichment (6-mer frequency, TF over GST control).
